About 79,000 compounds went through this panel and 15% of them were active in at least one assay; those are over-represented in the sample as a whole. Active and inactive are the calls of the source. No stated cut-off is given here; in the data, active means growth inhibition above about 70%; inactive means the rest.
Legend:
[1] = NCI Yeast Anticancer Drug Screen. Data for the rad52 strain (AID 147);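 further: 0% = growth of vehicle-treated control cultures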; details: S. cerevisiae rad52 mutant growth inhibition, hits give high values
Procedure, shortened: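 Inhibition of yeast growth, referenced to vehicle controls, was the measured output for a strain with defective DNA damage repair.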

[2] = NCI Yeast Anticancer Drug Screen. Data for the wt1 strain (AID 149);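 further: 0% = growth of vehicle-treated wt1 cultures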; details: S. cerevisiae wt1 strain (SPY 50644) growth inhibition, hits give high values
Procedure, shortened: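 Readout: yeast growth inhibition, normalised to vehicle controls, in the wt1 strain exposed to test compounds.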

[3] = NCI Yeast Anticancer Drug Screen. Data for the rad50EPP+ strain (AID 151);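 further: 0% = growth of vehicle-treated control cultures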; details: S. cerevisiae rad50 mutant strain, hits give high values
Procedure, shortened: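 Genetically defined yeast (rad50EPP+, DNA damage repair alteration) is grown with compound, and inhibition of growth is expressed relative to vehicle-treated controls.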

[4] = NCI Yeast Anticancer Drug Screen. Data for the mgt1 strain (AID 153); details: S. cerevisiae mgt1 mutant growth inhibition, hits give high values
Procedure, shortened: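 In the mgt1 strain, test compounds were added and growth inhibition was determined relative to vehicle-treated controls.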

[5] = NCI Yeast Anticancer Drug Screen. Data for the rad50 strain (AID 155);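 further: 0% = growth of vehicle-only cultures of the same strain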; details: S. cerevisiae rad50 strain growth inhibition, hits give high values
Procedure, shortened: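 Compounds were tested on a yeast strain with an engineered DNA damage repair alteration; the reported value is growth inhibition normalised to vehicle treatment.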

[6] = NCI Yeast Anticancer Drug Screen. Data for the mec2-1 strain (AID 157); details: S. cerevisiae mec2-1 strain, hits give high values
Procedure, shortened: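 Each compound was tested on mec2-1 yeast, a strain altered in DNA damage repair or cell cycle control. Growth inhibition is reported relative to vehicle.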

[7] = NCI Yeast Anticancer Drug Screen. Data for the rad14 strain (AID 159);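 further: 0% = growth of vehicle-treated control cultures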; details: S. cerevisiae rad14 strain growth inhibition, hits give high values
Procedure, shortened: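 Compound-treated yeast with a defined DNA-repair lesion; growth inhibition normalised to vehicle-treated cultures.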

[8] = NCI Yeast Anticancer Drug Screen. Data for the sgs1 mgt1 strain (AID 161);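 further: 0% = growth of cultures given vehicle only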; details: S. cerevisiae sgs1 mgt1 strain, hits give high values
Procedure, shortened: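 Test agents were incubated with a DNA-repair-mutant yeast strain. Growth was then read and compared against vehicle-treated controls.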

[9] = NCI Yeast Anticancer Drug Screen. Data for the CLN2oe strain (AID 163);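 further: 0% = growth of vehicle-only control cultures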; details: S. cerevisiae CLN2oe strain, hits give high values
Procedure, shortened: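 First, the altered yeast strain was treated with each compound; second, its growth was measured; finally, inhibition was derived by comparison with vehicle controls.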

[10] = NCI Yeast Anticancer Drug Screen. Data for the cln2 rad14 strain (AID 165);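 further: 0% = growth equal to vehicle treated cultures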; details: S. cerevisiae cln2 rad14 strain, hits give high values
Procedure, shortened: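 Test compounds were added to cln2 rad14 yeast cultures; inhibition of growth was then determined by comparison with vehicle treatment.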

[11] = NCI Yeast Anticancer Drug Screen. Data for the bub3 strain (AID 167); details: S. cerevisiae bub3 mutant strain, hits give high values
Procedure, shortened: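 Growth of a checkpoint-deficient yeast mutant is measured after compound exposure. Values represent inhibition relative to vehicle.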

[12] = NCI Yeast Anticancer Drug Screen. Data for the wt2 strain (AID 169);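 further: 0% = growth of vehicle-treated yeast cultures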; details: S. cerevisiae wt2 strain growth inhibition, hits give high values
Procedure, shortened: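 The panel's yeast strains carry defined changes in DNA repair or cell cycle genes. Each strain is grown with compound, and growth loss is scored relative to vehicle.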

[13] = NCI Yeast Anticancer Drug Screen. Data for the mlh1 strain (AID 171);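 further: 0% = growth of vehicle-treated control cultures of the same strain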; details: S. cerevisiae mlh1 strain growth inhibition, hits give high values
Procedure, shortened: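 Inhibition values reflect reduced yeast growth in the presence of compound, referenced to vehicle controls, using a strain chosen for its alteration in DNA repair or cell cycle control.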

[14] = NCI Yeast Anticancer Drug Screen. Data for the sgs1 strain (AID 173);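 further: 0% = growth of vehicle-only control cultures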; details: S. cerevisiae sgs1 mutant, hits give high values
Procedure, shortened: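 Vehicle-treated cultures served as reference for growth inhibition of a yeast strain altered in DNA damage repair or cell cycle control after compound exposure.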

[15] = NCI Yeast Anticancer Drug Screen. Data for the mlh1 rad18 strain (AID 175); details: S. cerevisiae mlh1 rad18 strain growth inhibition, hits give high values
Procedure, shortened: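 Inhibition values reflect reduced growth of mutant yeast versus vehicle-treated controls following compound exposure; the mutations affect DNA damage repair.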

[16] = NCI Yeast Anticancer Drug Screen. Data for the rad18 strain (AID 177); details: S. cerevisiae rad18 mutant growth inhibition, hits give high values
Procedure, shortened: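 Steps: expose repair-mutant yeast to compound; measure growth; express as inhibition relative to vehicle control.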

[17] = at 5.0 µM (retest, dose inferred, filed as 0.5)
[18] = at 50.0 µM (retest, dose inferred, filed as 5.0)

Measured: growth inhibition

Cc1ccc(S(=O)(=O)Nc2cccc3cccnc23)cc1
inactive: [1]; at 1.2 µM 10% | [1]; at 3.7 µM 14% | [1]; at 11.0 µM 25% | [1]; at 100.0 µM 52% | [2]; at 1.2 µM 15% | [2]; at 3.7 µM 14% | [2]; at 11.0 µM 18% | [2]; at 100.0 µM 39% | [3]; at 1.2 µM 16% | [3]; at 3.7 µM 17% | [3]; at 11.0 µM 16% | [3]; at 33.0 µM 62% | [3]; at 100.0 µM 66% | [4]; at 1.2 µM 14% | [4]; at 3.7 µM -5% | [4]; at 11.0 µM 25% | [5]; at 1.2 µM 15% | [5]; at 3.7 µM 25% | [5]; [17] 46% | [5]; at 11.0 µM 22% | [5]; at 50.0 µM 46% | [6]; at 1.2 µM 7% | [6]; at 3.7 µM 18% | [6]; [17] 49% | [6]; at 11.0 µM 23% | [6]; at 50.0 µM 20.2% | [6]; at 100.0 µM 60% | [7]; at 1.2 µM -19% | [7]; at 3.7 µM -16% | [7]; at 11.0 µM 16% | [7]; at 100.0 µM 56% | [8]; [17] -15% | [8]; [18] 41% | [8]; at 50.0 µM 59% | [9]; at 1.2 µM 15% | [9]; at 3.7 µM 12% | [9]; at 11.0 µM 41% | [9]; at 33.0 µM 69% | [9]; at 100.0 µM 46% | [10]; [17] 25% | [10]; [18] 54% | [10]; at 50.0 µM 48% | [11]; at 1.2 µM -11% | [11]; at 3.7 µM -14% | [11]; [17] 29% | [11]; at 11.0 µM -3% | [11]; at 33.0 µM 50% | [11]; [18] 23% | [11]; at 50.0 µM 27.7% | [11]; at 100.0 µM 15% | [12]; at 1.2 µM -13% | [12]; at 3.7 µM -5% | [12]; at 11.0 µM 8% | [12]; at 33.0 µM 53% | [12]; at 100.0 µM 59% | [13]; at 1.2 µM 14% | [13]; at 3.7 µM 3% | [13]; at 11.0 µM 9% | [13]; at 100.0 µM 62% | [14]; at 1.2 µM 1% | [14]; at 3.7 µM 4% | [14]; at 11.0 µM 44% | [14]; at 100.0 µM 63% | [15]; [17] 44% | [16]; at 1.2 µM 9% | [16]; at 3.7 µM 4% | [16]; at 11.0 µM 25%
active: [1]; at 33.0 µM 75% | [2]; at 33.0 µM 71% | [4]; at 33.0 µM 77% | [4]; at 100.0 µM 79% | [5]; at 33.0 µM 79% | [5]; [18] 97% | [5]; at 100.0 µM 84% | [6]; at 33.0 µM 79% | [6]; [18] 98% | [7]; at 33.0 µM 72% | [13]; at 33.0 µM 78% | [14]; at 33.0 µM 82% | [15]; [18] 100% | [15]; at 50.0 µM 71% | [16]; at 33.0 µM 74% | [16]; at 100.0 µM 71%

Cc1cc2nc3ccccc3n2c2ccccc12
inactive: [1]; at 1.2 µM -33% | [1]; at 3.7 µM -33% | [1]; at 11.0 µM -56% | [1]; at 33.0 µM -11% | [1]; at 100.0 µM 41% | [2]; at 1.2 µM -53% | [2]; at 3.7 µM -48% | [2]; at 11.0 µM -39% | [2]; at 33.0 µM -31% | [2]; at 100.0 µM -8% | [3]; at 1.2 µM -49% | [3]; at 3.7 µM -24% | [3]; at 11.0 µM -21% | [3]; at 33.0 µM 28% | [3]; at 100.0 µM 63% | [4]; at 1.2 µM -25% | [4]; at 3.7 µM 4% | [4]; at 11.0 µM 6% | [4]; at 33.0 µM 37% | [4]; at 100.0 µM 61% | [5]; at 1.2 µM 2% | [5]; at 3.7 µM -7% | [5]; [17] 0% | [5]; at 11.0 µM 5% | [5]; at 33.0 µM 64% | [5]; at 50.0 µM 41% | [6]; at 1.2 µM -45% | [6]; at 3.7 µM -45% | [6]; [17] -11% | [6]; at 11.0 µM -41% | [6]; at 33.0 µM -30% | [6]; [18] 39% | [6]; at 50.0 µM 56.1% | [6]; at 100.0 µM 8% | [7]; at 1.2 µM -21% | [7]; at 3.7 µM -37% | [7]; at 11.0 µM -36% | [7]; at 33.0 µM -23% | [7]; at 100.0 µM 35% | [8]; [17] -10% | [8]; [18] 29% | [8]; at 50.0 µM 66.7% | [9]; at 1.2 µM -32% | [9]; at 3.7 µM -24% | [9]; at 11.0 µM -30% | [9]; at 33.0 µM -7% | [9]; at 100.0 µM 37% | [10]; [17] 2% | [10]; [18] 60% | [10]; at 50.0 µM 52.6% | [11]; at 1.2 µM -15% | [11]; at 3.7 µM -7% | [11]; [17] 5% | [11]; at 11.0 µM -6% | [11]; at 33.0 µM 5% | [11]; [18] 50% | [11]; at 50.0 µM 69% | [11]; at 100.0 µM 44% | [12]; at 1.2 µM -57% | [12]; at 3.7 µM -45% | [12]; at 11.0 µM -51% | [12]; at 33.0 µM -23% | [12]; at 100.0 µM 45% | [13]; at 1.2 µM -33% | [13]; at 3.7 µM -27% | [13]; at 11.0 µM -7% | [13]; at 33.0 µM 53% | [14]; at 1.2 µM -43% | [14]; at 3.7 µM -35% | [14]; at 11.0 µM -40% | [14]; at 33.0 µM -29% | [14]; at 100.0 µM -13% | [15]; [17] 6% | [15]; at 50.0 µM 65.9% | [16]; at 1.2 µM -24% | [16]; at 3.7 µM -23% | [16]; at 11.0 µM -10% | [16]; at 33.0 µM -8% | [16]; at 100.0 µM 29%
active: [5]; [18] 86% | [5]; at 100.0 µM 91% | [13]; at 100.0 µM 80% | [15]; [18] 78%

Reference: PubChem BioAssay (NCI)
